# In paper PMC5540273 (PLoS ONE, 2017):
# Key:
# Conditions in all cases: concentration: 1 μM, replicates: in singlicate; n = 1
# MYLK4 = test system: MYLK4
# MYLK = test system: MYLK
# MYO3A = test system: MYO3A
# MYO3B = test system: MYO3B
# NDR1 = test system: T1, NDR1
# T1 construct: gene STK38
# NDR2 = test system: NDR2
# NEK10 = test system: NEK10
# NEK11 = test system: NEK11
# NEK1 = test system: NEK1
# NEK2 = test system: NEK2
# NEK3 = test system: NEK3
# NEK4 = test system: NEK4
# NEK5 = test system: NEK5
# NEK6 = test system: NEK6
# NEK7 = test system: NEK7
# NEK9 = test system: NEK9
# NIK = test system: T2, NIK
# T2 construct: gene MAP3K14
# NIM1 = test system: T3, NIM1
# T3 construct: gene MGC42105
# NLK = test system: NLK
# OSR1 = test system: T4, OSR1
# T4 construct: gene OXSR1
# 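Further: KINOMEscan kinase panel screen.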
SMILES,%Inh (MYLK4) [%],%Inh (MYLK) [%],%Inh (MYO3A) [%],%Inh (MYO3B) [%],%Inh (NDR1) [%],%Inh (NDR2) [%],%Inh (NEK10) [%],%Inh (NEK11) [%],%Inh (NEK1) [%],%Inh (NEK2) [%],%Inh (NEK3) [%],%Inh (NEK4) [%],%Inh (NEK5) [%],%Inh (NEK6) [%],%Inh (NEK7) [%],%Inh (NEK9) [%],%Inh (NIK) [%],%Inh (NIM1) [%],%Inh (NLK) [%],%Inh (OSR1) [%]
O=C(NCCCN1CCCC1=O)c1cnc(NCc2cc(Cl)ccc2Cl)nc1NC1CCNCC1,3,11,0,0,0,0,0,0,0,7,37,0,0,0,0,0,0,0,2,0
O=C(Nc1ccccc1)Nc1ccc(Oc2ccc3nccn3n2)cc1,0,11,0,0,16,0,0,0,0,0,8,0,20,0,0,0,0,0,2,0
CC(=O)Nc1n[nH]c2ncc(-c3ccccc3)cc12 [SB-548492],28,23,25,0,8,17,0,18,0,9,20,25,5,8,19,7,3,100,24,9
COc1cc2ncnc(Nc3ccc(OCc4ccccc4Br)c(Cl)c3)c2cc1OC.Cl [GI261590],0,10,38,0,0,0,25,0,0,0,12,0,14,0,0,0,20,22,26,0
FC(F)(F)c1cc(Nc2nccc(-c3c(-c4ccc(Cl)cc4)nn4ncccc34)n2)ccc1Cl [GW829351],1,0,0,0,16,0,0,0,0,0,2,0,0,0,0,0,4,0,29,0
CCc1nc(-c2cccc(N(C)S(=O)(=O)c3ccccc3)c2)c(-c2ccnc(Nc3ccc(N4CCN(C(C)=O)CC4)nc3)n2)s1 [GSK1645895],7,15,23,0,15,0,0,0,14,9,9,19,0,0,0,14,0,0,8,3
Fc1cccc(COc2ccc(Nc3ncnc4sc(-c5ccc[nH]5)cc34)cc2Cl)c1 [GW707818],13,13,17,0,23,17,4,24,0,15,1,0,31,0,0,17,0,14,23,0
CN1CCC(n2cnc(-c3ccc(F)cc3)c2-c2ccnc(NC3CCNCC3)n2)CC1 [SB-229482],11,5,14,0,0,0,13,0,0,0,9,0,0,12,1,21,0,54,52,0
Clc1cccc(-c2nc(Nc3ccncc3)c3ccccc3n2)c1 [GW873004],0,0,15,17,15,0,0,0,0,0,36,0,23,14,0,3,0,0,30,0
c1ccc(-c2ccc3c(-c4ccnc(Nc5ccc6c(c5)OCCO6)n4)cnn3n2)cc1 [GW818941],0,11,15,0,11,0,19,0,0,0,0,4,14,15,43,27,10,7,17,0
Fc1cccc(COc2ccc(Nc3ncnc4nn5ccccc5c34)cc2Cl)c1 [GW689066],0,0,18,0,55,0,0,11,0,0,0,0,0,0,0,4,0,13,7,3
Clc1ccc(-c2cc(-c3c[nH]nc3-c3ccccn3)ccn2)cc1 [GW681251],0,0,0,0,0,0,12,0,0,0,3,8,36,0,0,2,30,16,11,2
Cc1ccc(O)cc1Nc1cc(C(F)(F)F)nc2ccc(-c3ccncc3)cc12 [GW630823],0,6,6,0,0,6,0,0,0,2,0,0,6,8,58,42,0,0,10,0
FC(F)(F)c1ccc(-c2cc(-c3c[nH]nc3-c3ccccn3)ccn2)cc1 [GW599550],1,21,27,0,22,9,17,24,9,1,4,0,0,0,6,52,0,11,22,0
COc1cc2c(Nc3cccc(NC(=O)c4ccccc4)c3)ncnc2cc1OCCCN1CCOCC1 [GSK223810],2,2,0,0,0,0,0,0,1,2,0,0,0,0,0,21,0,0,33,16
CCCc1ccc(S(=O)(=O)NC2CCN(c3ccnc(Nc4ccc(OC)cc4)n3)C2)cc1 (stereo not drawn) [GSK1379737],0,30,15,0,0,0,21,27,0,0,1,10,15,39,0,0,43,30,0,100
CCc1nc(-c2cccc(C)c2)c(-c2ccnc(NC(=O)c3ccccc3)c2)s1,0,18,65,0,0,22,6,0,0,0,27,0,2,28,16,13,22,11,23,10
Nc1nc(-c2ccc3c(N)n[nH]c3c2)cc(N2CCC[C@@H](C(=O)Nc3ccccc3)C2)n1.O=C(O)C(F)(F)F.O=C(O)C(F)(F)F [GSK2288359],9,27,19,0,1,5,0,0,0,0,2,0,13,0,0,15,0,8,0,3
COC(=O)c1c(-c2ccccc2)c2cc(Cl)ccc2c(=O)n1Cc1ccc(S(C)(=O)=O)cc1,5,34,0,0,0,0,13,0,0,83,4,0,0,2,0,0,0,0,0,0
COc1ccc(Nc2nccc(N3CCC(NC(=O)Nc4ccc5c(c4)OCO5)C3)n2)cc1 (stereo not drawn) [GSK1379745],0,25,0,3,0,0,0,0,0,0,0,3,25,7,3,0,1,22,0,12
Cl.Fc1ccccc1COc1ccc(Nc2ncnc3ccc(-c4nnc(C(F)(F)F)o4)cc23)cc1Cl [GW424170],0,0,0,0,0,16,0,0,0,0,0,0,4,0,0,0,10,0,0,0
